Assay [1] deals with Cytochrome P450 2C9 (Homo sapiens) (UniProt P11712). The assay can be described thus: qHTS Assay for Inhibitors and Substrates of Cytochrome P450 2C9 (AID 883). Note: nearly all actives have a fitted effect of over 60% in size. The gist of the method: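 CYP2C9 deoxyluciferin hydroxylation, 37C, 60 min with NADPH regeneration; 10nM enzyme, 100uM Luciferin-H (KM). Glo detection reagent stopped reaction; luminescence normalized to sulphaphenazole (57uM) full inhibition.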
In general terms: In qHTS, concentration-response curves come from the screen itself.

Assay [2] deals with Cytochrome P450 3A4 (Homo sapiens) (UniProt P08684). The assay can be described thus: qHTS Assay for Inhibitors and Substrates of Cytochrome P450 3A4 (AID 884). Note: series mostly up to about 57 µM; nearly all actives have a fitted effect of over 50% in size. The gist of the method: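 Luminescent readout of luciferin produced by CYP3A4 (20 nM) dealkylation of Luciferin-PPXE, 25 uM (its KM). NADPH-driven reaction ran 60 min at RT after 10 min compound preincubation; data scaled to 57 uM ketoconazole as 100% inhibition.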
Cytochrome P450 3A4 (Homo sapiens), sequence (P08684 whole entry, looked up): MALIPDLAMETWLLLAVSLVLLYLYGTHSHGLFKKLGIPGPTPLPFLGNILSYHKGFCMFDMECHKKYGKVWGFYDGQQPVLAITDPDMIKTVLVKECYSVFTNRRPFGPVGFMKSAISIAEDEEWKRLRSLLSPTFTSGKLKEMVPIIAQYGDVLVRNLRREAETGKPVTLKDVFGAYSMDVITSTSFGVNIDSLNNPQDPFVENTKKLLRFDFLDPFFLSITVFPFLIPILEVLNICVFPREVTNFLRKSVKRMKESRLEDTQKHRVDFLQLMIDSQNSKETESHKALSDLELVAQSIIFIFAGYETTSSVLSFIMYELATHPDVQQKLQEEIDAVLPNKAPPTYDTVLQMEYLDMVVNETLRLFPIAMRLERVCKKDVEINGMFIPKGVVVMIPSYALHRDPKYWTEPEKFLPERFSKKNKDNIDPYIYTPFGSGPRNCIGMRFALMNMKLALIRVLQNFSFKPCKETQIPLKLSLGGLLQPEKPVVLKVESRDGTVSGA

For assay [3], the target named is Cytochrome P450 2D6 (Homo sapiens) (UniProt P10635). The assay is described as follows: qHTS Assay for Inhibitors and Substrates of Cytochrome P450 2D6 (AID 891).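 For activity change, negative = inhibition: luciferin methyl ether substrate demethylated by CYP2D6 with NADPH regeneration.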 Note: nearly all actives have a fitted effect of over 60% in size. Note: potency is the fitted concentration of half-maximal effect. Summed up: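 Luminescent read-out of luciferin formed by 5 nM human CYP2D6 demethylating 30 uM Luciferin-ME EGE (Km level) over 60 min at room temperature after NADPH regeneration addition. Data normalized to full inhibition by 1.43 uM quinidine.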
Cytochrome P450 2D6 (Homo sapiens), sequence (P10635 whole entry, looked up): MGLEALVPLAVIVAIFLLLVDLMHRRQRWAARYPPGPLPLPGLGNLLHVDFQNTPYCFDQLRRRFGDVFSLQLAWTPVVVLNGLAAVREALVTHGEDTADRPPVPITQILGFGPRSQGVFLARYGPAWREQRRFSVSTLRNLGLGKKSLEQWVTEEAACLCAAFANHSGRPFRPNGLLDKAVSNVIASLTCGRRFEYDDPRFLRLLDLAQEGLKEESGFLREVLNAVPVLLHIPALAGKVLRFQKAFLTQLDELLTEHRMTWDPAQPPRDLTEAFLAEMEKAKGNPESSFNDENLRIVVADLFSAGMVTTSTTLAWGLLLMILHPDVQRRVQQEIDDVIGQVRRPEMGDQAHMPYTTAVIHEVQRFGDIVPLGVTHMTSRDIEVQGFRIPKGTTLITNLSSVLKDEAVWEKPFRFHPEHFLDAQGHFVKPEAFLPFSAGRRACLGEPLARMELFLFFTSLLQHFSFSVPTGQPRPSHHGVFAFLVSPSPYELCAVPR

Assay [4] deals with Cytochrome P450 2C19 (Homo sapiens) (UniProt P33261). The assay is described as follows: qHTS Assay for Inhibitors and Substrates of Cytochrome P450 2C19 (AID 899). Note: nearly all actives have a fitted effect of over 60% in size. Summed up: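 In 50mM KPO4, the reaction held 5nM enzyme and KM-level (10uM) Luciferin-H EGE; it ran 60 min at 37C after NADPH regeneration and a 10 min compound preincubation. Luminescence values were scaled to 57uM ketoconazole as complete inhibition.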
Cytochrome P450 2C19 (Homo sapiens), sequence (P33261 whole entry, looked up): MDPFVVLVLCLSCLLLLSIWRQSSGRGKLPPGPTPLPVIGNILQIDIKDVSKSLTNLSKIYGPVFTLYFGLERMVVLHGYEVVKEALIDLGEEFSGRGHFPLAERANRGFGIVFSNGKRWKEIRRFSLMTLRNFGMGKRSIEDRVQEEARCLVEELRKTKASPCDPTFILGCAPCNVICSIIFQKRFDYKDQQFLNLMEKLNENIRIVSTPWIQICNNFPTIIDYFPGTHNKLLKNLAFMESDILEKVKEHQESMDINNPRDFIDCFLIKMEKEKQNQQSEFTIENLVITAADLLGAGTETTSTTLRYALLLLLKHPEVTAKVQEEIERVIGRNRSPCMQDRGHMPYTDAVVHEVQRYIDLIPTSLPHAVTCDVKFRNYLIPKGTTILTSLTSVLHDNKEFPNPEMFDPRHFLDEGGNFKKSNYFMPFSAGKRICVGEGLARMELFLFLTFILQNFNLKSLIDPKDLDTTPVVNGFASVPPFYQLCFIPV

Inconclusive results are not listed. Unmarked numbers belong to inactive results. Calls of active or inactive are those of the source. Calls come from the whole dose curve; as a rule, active = well fitted inhibition curve with a large enough effect; inconclusive = small, poorly fitted or top-dose-only effect; inactive = no such curve, though single readings can be large or run the other way.
% is set by controls: 0 for no effect and ±100 for the full control effect.

Cytochrome P450 2C9 (Homo sapiens), sequence (P11712 whole entry, looked up): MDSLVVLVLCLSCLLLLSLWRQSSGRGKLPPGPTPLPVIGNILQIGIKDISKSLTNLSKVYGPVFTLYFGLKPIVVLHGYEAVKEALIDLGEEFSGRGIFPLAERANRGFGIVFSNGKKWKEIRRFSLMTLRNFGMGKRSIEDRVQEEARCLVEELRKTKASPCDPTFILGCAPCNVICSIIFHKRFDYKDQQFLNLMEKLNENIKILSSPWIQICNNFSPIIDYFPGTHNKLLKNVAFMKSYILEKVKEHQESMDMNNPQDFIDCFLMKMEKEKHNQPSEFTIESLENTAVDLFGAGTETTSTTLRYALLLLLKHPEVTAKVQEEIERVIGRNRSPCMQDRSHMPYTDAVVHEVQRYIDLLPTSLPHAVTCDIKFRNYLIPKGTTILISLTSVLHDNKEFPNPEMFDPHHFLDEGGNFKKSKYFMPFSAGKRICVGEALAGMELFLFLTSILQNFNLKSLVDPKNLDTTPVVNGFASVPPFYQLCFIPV

Consider `CC1CCC2C(=O)N3C(CCC(C)C3c3ccc(-c4ccco4)cc3)C(=O)N2C1c1ccc(-c2ccco2)cc1` (stereo not given), for which the Potency entry in assay [1], in assay [3] and in assay [4] was “inactive” each time. In addition, in assay [2], the activity change, negative = inhibition is -11.9% [at 11.4 µM].

In the case of `COC(=O)NC(/C(C(=O)OC)=C(\C)NCc1ccccc1)c1ccco1` (stereo not given), the Potency result in assay [1], in assay [3] and in assay [4] was “inactive” in each case. Further, the activity change, negative = inhibition in assay [2] was -20.3% [at 11.4 µM].

On to `C=CCC1(c2ccccc2)Oc2ccc(C)cc2-c2nc3cc(Cl)c(Cl)cc3nc21` (stereo not given), for which the Potency entry in assay [1], in assay [3] and in assay [4] was “inactive” each time. Further, in assay [2], the activity change, negative = inhibition was -28.2% [at 11.4 µM].

`CCC1OCCC=CC1C` (stereo not given): the Potency result in assay [1], in assay [3] and in assay [4] was “inactive” throughout. Besides, the activity change, negative = inhibition in assay [2] is -15% [at 11.4 µM].

On to `C=C(C)CC1(c2ccccc2)Oc2ccccc2-c2nc3cc(Cl)c(Cl)cc3nc21` (stereo not given), for which the Potency entry in assay [1], in assay [3] and in assay [4] was “inactive” in each case. The activity change, negative = inhibition in assay [2] is -4.89% [at 11.4 µM].

As for `O=C(O)C1Cc2c([nH]c3ccccc23)C(c2ccccc2)N1` (stereo not given), the Potency result in assay [1] and in assay [4] was “inactive” throughout. Moreover, the activity change, negative = inhibition in assay [2] was -14.4% [at 11.4 µM]. The Potency in assay [3] was 3.98 µM (active).

With `COC(C(C)/C=C/CC(=O)OCCCc1ccccc1)C1CCCCC1` (stereo not given), the Potency entry in assay [1], in assay [3] and in assay [4] was “inactive” each time. The activity change, negative = inhibition in assay [2] is -20.5% [at 11.4 µM].

With `CC(C)C(=O)NC(=O)C1CCCN1C(=O)/C=C/c1ccccc1` (stereo not given), the Potency entry in assay [1], in assay [3] and in assay [4] was “inactive” in each case. The activity change, negative = inhibition in assay [2] was -10.1% [at 11.4 µM].

For the molecule `CC1CCC(C(=O)O)NC1c1ccc(-c2ccco2)cc1` (stereo not given), the Potency entry in assay [1], in assay [3] and in assay [4] was “inactive” throughout. Moreover, the activity change, negative = inhibition in assay [2] was -4.5% [at 11.4 µM].

Regarding `CCOC(=O)CCCCC1=CC2=CC(=O)C(C)(O)C(=O)C2=CO1` (stereo not given), the Potency result in assay [1], in assay [3] and in assay [4] was “inactive” in each case. Besides, the activity change, negative = inhibition in assay [2] is -20.4% [at 11.4 µM].

The values are drawn from PubChem BioAssay (NCATS).
